From PubChem BioAssay
The list is not random: actives were taken first. Their share in the collection is about 3.7%.
ATXN viability = cell viability loss in ATXN counter-screen | S2 cells (HEK-293 line with an ATXN2-luciferase reporter) viability, CellTiter-Fluor protease fluorescence, 24 h | Potency, µM (top dose mostly 56.7 µM), actives largely listed as cytotoxic | 0.49% of 400,000 active; further: nearly all actives have a fitted effect of over 40% in size
ATXN2 expr inh = reduces ATXN2 reporter expression in HEK-293 cells; HEK-293 ATXN2-luciferase reporter, luminescence, 24 h; Potency, µM (doses to about 57 µM), for the others: at the top dose activity change, negative = inhibition, actives largely listed as inhibitors; 0.72% of 360,000 active; AID 1745845; further: on the % scale 0 is the no-effect control and ±100 the full control effect; nearly all actives have a fitted effect of over 55% in size
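qHTS (up to 57 uM final) was run with 24 h compound exposure of reporter cells at 37 °C. Each well was multiplexed: SteadyGlo luminescence measured ATXN2-luciferase expression after a fluorogenic Gly-Phe-AFC viability readout (25 uM final).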
GLP-1R inv ag = acts as inverse agonist at human GLP-1 receptor | P43220 | HEK293 GLP-1R CRE-luciferase, luminescence, 24 h; GLP-1R form is constitutively active | 1.6% of 410,000 active | AID 624417 | Potency, µM (series often up to 38.3 µM), inactives show at the highest dose activity change, negative = inhibition, hits mostly inhibitors; further: on the % scale 0 is the no-effect control and ±100 the full control effect; nearly all actives have a fitted effect of over 55% in size
Target sequence (P43220 whole entry, looked up): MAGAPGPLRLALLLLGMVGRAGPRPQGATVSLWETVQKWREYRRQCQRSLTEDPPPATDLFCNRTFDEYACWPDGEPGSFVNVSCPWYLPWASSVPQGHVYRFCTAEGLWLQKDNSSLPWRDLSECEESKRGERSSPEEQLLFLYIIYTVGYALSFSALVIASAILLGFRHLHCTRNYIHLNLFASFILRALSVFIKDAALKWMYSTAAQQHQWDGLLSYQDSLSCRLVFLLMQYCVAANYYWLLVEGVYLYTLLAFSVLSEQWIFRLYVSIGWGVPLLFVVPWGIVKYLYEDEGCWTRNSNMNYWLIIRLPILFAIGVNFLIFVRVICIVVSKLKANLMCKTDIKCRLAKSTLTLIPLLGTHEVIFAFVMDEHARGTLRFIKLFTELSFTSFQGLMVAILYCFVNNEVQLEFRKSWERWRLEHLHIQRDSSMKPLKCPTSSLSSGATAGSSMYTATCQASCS
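Inverse agonism was detected as reduced cAMP-driven luciferase luminescence after 24 h compound treatment. The cells were HEK293 clones expressing constitutively active human GLP-1R with the reporter. Reporter-only and GPR119 cell lines served as counterscreen controls.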
GLP-1R agonist = activates the human GLP-1 receptor. Potency, µM (highest dose often 45.6 µM), for inactives: at the highest dose activation, actives largely listed as activators. HEK293 GLP-1R CRE-luciferase, luminescence, 4-6 h; cells express a hypersensitive GLP-1R form. P43220. 0.007% of 380,000 active. AID 624172; further: % of control where 0% means no effect
TGFb SMAD3 inh = TGF-b pathway inhibition | HepG2 CAGA-GFP TGF-b/SMAD3 reporter, GFP fluorescence, 18 h; TGF-beta stimulated, 500 pg/mL final | Potency, µM (titrated, usually from 46.1 µM), inactives show top-dose activity, negative = inhibition, hits mostly inhibitors | 1.2% of 410,000 active | AID 588855; further: on the % scale 0 is the no-effect control and ±100 the full control effect; nearly all actives have a fitted effect of over 65% in size
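HEPG2 CAGA-GFP reporter cells (1000/well, DMEM with 1% FBS) received compounds, then recombinant TGF-beta at 500 pg/mL final for 18 hours at 37 degrees C. Per-cell GFP summed per well was normalised to unstimulated and stimulated DMSO controls before curve fitting.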
HepG2 tox = HepG2 cytotoxicity, counter-screen for TGF-b inhibitors | Potency, µM (doses to about 46.1 µM), without a hit: at the top dose activity change, negative = cytotoxicity, usual class: cytotoxic | 0.76% of 410,000 active | HepG2 CAGA-GFP viability, ATP luminescence, 18 h
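CellTiter-Glo luminescence gave cytotoxicity after 18 hours at 37 degrees C. The cells were HepG2 CAGA-GFP in 1% FBS DMEM, stimulated with 500 pg/mL TGF-beta after compound addition. %Activity was normalised to no-cell wells (complete cell-killing) and DMSO (no toxicity), and curves were fitted and classified.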
Active calls of the source: *; i = inactive; ? = inconclusive; · = no result shown. The call rests on the fitted dose curve; in most records, active means well fitted curve in the direction sought with a large enough effect; inconclusive means small, poorly fitted or top-dose-only effect, or another doubt; inactive means no such curve, though single readings can be large; an effect the other way counts as inactive or inconclusive. Potency means the concentration at half of the fitted maximal effect.

SMILES	ATXN viability	ATXN2 expr inh	GLP-1R inv ag	GLP-1R agonist	TGFb SMAD3 inh	HepG2 tox
c1cnc(N2CCN(Cc3c[nH]c4ccccc34)CC2)nc1	i	-13%	?	9%	?	-24%
CCCCC1=NN(C(=O)c2ccco2)C(O)(C(F)(F)F)C1 (stereo not drawn)	i	-10%	2.2µM*	6%	-5%	-28%
Cc1ccc(Cn2cc(/C=C(/C#N)C(=O)Nc3cccc(Cl)c3)c3ccccc32)cc1	i	-13%	7%	·	?	-27%
COc1cccc(C(=O)NCC2(c3ccccc3)CCCC2)c1OC	?	·	7.1µM*	15%	-19%	-16%
CCc1cc(-c2nnn(-c3cc(C(C)C)ccc3C)c2CC)ccc1-c1cn(CCc2c[nH]c3ccccc23)nn1	i	1%	2.5µM*	1%	0%	-23%
Cc1cccc(N(C(=O)CNC(=O)c2ccco2)C(C(=O)NC2CCCCC2)c2cccnc2)c1 (stereo not drawn)	i	-7%	3%	2%	-30%	-20%
COc1cc(OC)cc(C2=Cc3ccccc3C(CC(C)=O)N2c2ccc(C#CC3(N)CCCCC3)cc2)c1 (stereo not drawn)	28µM*	?	?	-22%	·	·
C=CC[N+]1([C@H]2C[C@H]3[C@@H]4CC[C@H]5C[C@H](OC(C)=O)[C@@H](N6CCCCC6)C[C@]5(C)[C@H]4CC[C@]3(C)[C@H]2OC(=O)CC)CCCCC1	?	1%	·	5%	·	·
N#Cc1nc(N(c2ccccc2)c2ccccc2)nc(-n2cccc2)n1	·	·	·	·	?	0%
Cc1ccc(NC(=O)C(c2ccccc2)C2CCCC2)cc1 (stereo not drawn)	i	6%	?	-3%	-25%	-29%
O=C(O)c1cc2cccc([N+](=O)[O-])c2[nH]1	·	·	·	·	-15%	-3%
Cc1ccc(S[C@@H](CCN2CC[C@H](O)CCC2=O)c2ccccc2)cc1	i	1%	-14%	8%	?	-5%
COc1ccc(-c2[nH]c(-c3cccc(OC)c3)nc2SCC(=O)NC2CCCC2)cc1	?	?	?	6%	?	-35%
Cc1ccn2c(Cc3ccccc3)c(-c3ccccc3)nc2c1	i	36%	-12%	16%	-3%	-19%
COc1ccc(C)cc1Nc1n[n+](-c2ccccc2)c(-c2cc(OC)c(OC)cc2Br)s1	22µM*	?	?	-1%	?	-22%
CC(C)(C)C(=O)Nc1nc(-c2ccc3c(c2)OCO3)cs1	i	59%	10µM*	-4%	-7%	-3%
COc1cc(NC(=O)Nc2nc(C(N)Cc3ccc(C(F)(F)F)cc3)cs2)cc(OC)c1OC (stereo not drawn)	?	?	?	-6%	11µM*	-106%
CC(=O)Nc1cc(-c2cccc(C(=O)NCCO)c2)cn2c(-c3cccc(C(F)(F)F)c3)cnc12	32µM*	?	-4%	10%	?	-111%
COc1cc(C(=O)Oc2ccccc2/C=N/NC(=O)c2ccc(Cl)cc2)cc(OC)c1OC	?	0%	2.8µM*	1%	7.1µM*	6%
COC(=O)c1cc(Nc2nc3ccccc3nc2NS(=O)(=O)c2ccc(C)cc2)ccc1Cl	i	59%	0%	1%	112%	-25%
NC(=O)C(c1ccc(Br)cc1)c1ccc(C(=O)c2ccccc2)cc1 (stereo not drawn)	i	-32%	11µM*	8%	?	-25%
Cc1cc(Nc2cccc(F)c2)nc(NCc2ccccc2)n1	?	?	?	5%	?	-80%
CCOC(=O)/C=C1\CN(Cc2cc(OC)c(OC)c(OC)c2)S(=O)(=O)c2ccccc21	i	-19%	2%	8%	-25%	-18%
O=C(NCC1CCN(Cc2ccccc2Cl)CC1)c1cc2ccc3cccnc3c2[nH]1	·	·	?	·	16µM*	16µM*
